Data on 22 compounds can be found in PubChem BioAssay AID624352 (Sanford-Burnham Center for Chemical Genomics, 2012).

About 2,600 (0.72%) of roughly 360,000 compounds were called active.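 The calls were made as follows: active = inhibition of the luminescence signal of 40% or more relative to plate controls, in a single-dose primary screen at 18.75 µM; inactive = the rest.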 What follows is part of a selection rich in actives, with near analogues and random picks from the rest.

As a reminder, the inhibition is the change of the read-out against control, counted positive when it falls.

A short description of this assay: blockers of HIF-2a driven luciferase – luminescence, 786-0 RCC cells, primary screen (AID 624352). The conditions noted are these: 786-0 RCC cells HIF-2a reporter, overnight, at 18.8 µM, hits give high values.
Regarding `CC(=O)Nc1ccc(NC(=O)C(C)OC(=O)c2ccccc2C(=O)c2ccc(Cl)c([N+](=O)[O-])c2)cc1` (configuration not stated), the inhibition is 19.2% (inactive).
Turning to `COc1cc(C2C(C(=O)c3sc(C)nc3C)=C(O)C(=O)N2CCN(C)C)cc(OC)c1OC` (configuration not stated), the inhibition is 17.5% (inactive).
For `Cc1ccc(C(=O)Nc2c(-c3ccccc3)[nH][nH]c2=O)cc1`, the inhibition was -3.55% (inactive).
On to `COCCN(C(=O)CCC(=O)Nc1ccccn1)C(C(=O)NCCC(C)C)c1ccc(OC)cc1` (configuration not stated), for which the inhibition is 12.7% (inactive).
For `CS(=O)(=O)N(Cc1ccc(Cl)cc1)c1ccc(C(=O)NCCSCc2ccco2)cc1`, the inhibition is 43.2% (active).
Then `O=C1COc2ccc(C(=O)CSc3ccc(Br)cc3)cc2N1`, with -19.3% (inactive); and `NS(=O)(=O)c1cc(Cl)c(Cl)c(S(N)(=O)=O)c1`, with -2.27% (inactive); and `CN(c1ccc(OCC(=O)NC2=NCCS2)cc1)S(=O)(=O)c1ccc(F)cc1`, with 1.28% (inactive).
As for `COc1ccc(CCNS(=O)(=O)c2ccc(F)cc2)cc1OC`, the figure is 9.4% (inactive).
As to `CCN(CC)CC(=O)Nc1sc2c(c1C(=O)c1ccccc1C)CCC2`, the inhibition is 31.1% (inactive).
Turning to `O=[N+]([O-])c1ccc(C=Nc2ccc(Cl)cc2Cl)s1`, the inhibition is -3.51% (inactive).
Then `O=C(CCS(=O)(=O)c1ccccc1)NC1CCCC1`, with -146% (inactive).
With `CCOC(=O)C(=Cc1ccccc1)C(=O)c1ccccc1`, the inhibition is 86.9% (active).
In the case of `NC(N)=Nc1nc(-c2ccccc2)c2cc(Cl)ccc2n1`, the inhibition was 41.9% (active).
As for `CC1(C(=O)NS(=O)(=O)C2CC2)CCCN(C(=O)CSc2ccccc2)C1` (configuration not stated), the figure is 6.93% (inactive).
As for `O=C(COc1cccc(F)c1)Oc1ccc(C(=O)c2ccccc2)cc1`, the figure is -3.52% (inactive).
Then `Cn1c(=O)c2sccc2n(Cc2ccc(Br)cc2)c1=O`, with 13.3% (inactive); and `CC(C)Cc1ccc(C(C)C(=N)N)cc1` (configuration not stated), with 25.6% (inactive).
Turning to `COc1ccccc1/C=C/C(=O)NC1CC2CCC1C2` (configuration not stated), the inhibition is -129% (inactive).
Then `Cc1n[nH]c(C)c1S(=O)(=O)N1CCCC(C(=O)Nc2ccc(Br)cc2)C1` (configuration not stated), with 10.9% (inactive).
Then `C[C@@H](NC(=O)[C@@H]1Cc2ccccc2CN1)C(=O)NC1CCCC1`, with -3.06% (inactive).
With `Cc1ccc(CCCOC(=O)C[N+]2(C)CCCCC2)cc1`, the inhibition is 1.23% (inactive).
